Source: PubChem BioAssay
Calls of active or inactive are those of the source.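 How the source made its calls, unless noted: active means inhibition above 20% together with a positive visual image hit; inconclusive means visual image hit but inhibition not above 20%; inactive means no visual image hit.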

Legend:
[1] = inhibitors of TNFa-induced NFkB p65 translocation, primary screen, imaging, HUVEC, MLSMR starter and 10KST1 sets (AID 438); conditions: HUVEC TNFa-induced p65 nuclear translocation; cell count: measured here: nuclei count (cytotoxicity indicator), at 2.08 µM; inhibition: at 2 µM, stronger effect = higher value, 0% TNFa-plus-vehicle, 100% no-TNFa wells;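 further: compound added about 3h40 before a 20 min TNFalpha stimulation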;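 on inhibition: signal is the nuclear over cytoplasmic p65 intensity ratio per well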
[2] = inhibitors of mutant huntingtin aggregation, primary screen, imaging, exon1htt(103Q)mCFP cells, high-content imaging (AID 483;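 active means visual image review flags a hit and inhibition of aggregation exceeds 20%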;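 further: compound exposure lasted 3 days before fixation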;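 on nuclei count: percent of the per-plate median nuclei count of sample wells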); conditions: exon1htt(103Q)mCFP cell line, aggregate imaging, at 2 µM; inhibition of aggregation: stronger effect = higher value; nuclei count: measured here: cell count, toxicity
[3] = inhibitors of E-selectin induction by TNFa, primary screen, imaging, HUVEC, immunofluorescence, MLSMR starter and 10KST1 sets (AID 487;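 active means visually confirmed hit in the image check and inhibition above 20%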;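 on inhibition: signal is fraction of cell area covered by stained E-selectin grains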;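 on nuclei count: 100% = median nuclei count of all wells on the same plate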); conditions: HUVEC TNFalpha-induced E-selectin immunofluorescence imaging, at 2 µM; inhibition: stronger effect = higher value; nuclei count: measured here: cell number, toxicity
[4] = target: Voltage-gated potassium channel subunit beta-2 (Rattus norvegicus) (UniProt P62483); assay: KvBeta enzyme negative modulators, primary screen, biochemical, NADPH fluorescence (AID 622;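 active means fluorescence slope higher than the sample average by over 3 SD, cut at about -0.22 in these data, passing the limit was not always enough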;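 further: slope of raw intensity against log time taken from 70 to 1610 s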); conditions: recombinant KvBeta, 4-cyanobenzaldehyde reduction, at 10 µM, stronger effect = higher value
Sequence of Voltage-gated potassium channel subunit beta-2 (Rattus norvegicus) (P62483 whole entry, looked up): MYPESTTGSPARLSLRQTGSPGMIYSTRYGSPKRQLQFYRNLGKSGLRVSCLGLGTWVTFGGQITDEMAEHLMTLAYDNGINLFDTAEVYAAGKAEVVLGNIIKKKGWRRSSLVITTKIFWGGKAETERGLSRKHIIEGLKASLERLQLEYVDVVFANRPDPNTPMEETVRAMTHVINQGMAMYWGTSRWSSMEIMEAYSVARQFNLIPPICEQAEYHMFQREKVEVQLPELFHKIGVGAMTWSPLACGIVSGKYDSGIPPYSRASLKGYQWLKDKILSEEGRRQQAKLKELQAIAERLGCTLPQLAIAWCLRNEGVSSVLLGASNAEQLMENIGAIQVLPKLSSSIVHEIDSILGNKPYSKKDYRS

[5] = target: Voltage-gated potassium channel subunit beta-2 (Rattus norvegicus) (UniProt P62483); assay: KvBeta positive modulators, primary screen, biochemical, NADPH fluorescence (AID 623;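 active means NADPH fluorescence slope more negative than the mean of all samples by about 3 SD, 99.7% confidence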;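 further: fluorescence intensity change per second fitted from 20 to 320 s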); conditions: Recombinant KvBeta, NADPH fluorescence decrease slope, 10 min; at 10 µM; stronger effect = lower value
[6] = target: Alpha-2C adrenergic receptor (Homo sapiens) (UniProt P18825); assay: modulators of alpha2C/GIRK thallium flux, primary screen, cell-based, HEK293 alpha2C/GIRK1/2 (AID 624;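 active means fluorescence slope after compound addition differing from the mean of all screened samples at 99.7% confidence, in either direction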;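 further: slope of fluorescence ratio to pre-addition baseline per second over 15 to 24 s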); conditions: thallium flux BTC fluorescence, at 10 µM, actives lie on both sides
Sequence of Alpha-2C adrenergic receptor (Homo sapiens) (P18825 whole entry, looked up): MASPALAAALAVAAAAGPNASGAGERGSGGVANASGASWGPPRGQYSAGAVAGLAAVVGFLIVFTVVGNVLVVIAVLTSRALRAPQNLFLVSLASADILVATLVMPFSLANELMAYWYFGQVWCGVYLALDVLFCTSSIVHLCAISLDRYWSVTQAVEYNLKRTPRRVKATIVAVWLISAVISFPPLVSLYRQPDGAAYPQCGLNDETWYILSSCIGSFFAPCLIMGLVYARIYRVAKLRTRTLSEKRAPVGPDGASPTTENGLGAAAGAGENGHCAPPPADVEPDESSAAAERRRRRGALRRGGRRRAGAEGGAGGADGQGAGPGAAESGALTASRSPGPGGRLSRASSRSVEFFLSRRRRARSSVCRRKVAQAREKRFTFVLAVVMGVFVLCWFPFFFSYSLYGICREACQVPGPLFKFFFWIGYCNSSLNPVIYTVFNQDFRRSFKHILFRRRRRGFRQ

[7] = inhibitors of Sendai virus-induced IRF3 signaling, primary screen, TLR/RLR signaling modifier project, cell-based, Sendai virus stimulus, luciferase, 10K MLSCN set (AID 602276;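 active means inhibition at or above 50% at 10 µM; inactive means inhibition below 50%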;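 further: firefly luciferase from ISG56 promoter only with Renilla not read in this screen; 0% = Sendai virus plus DMSO and 100% = medium plus DMSO without virus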); conditions: HEK293 RL24 IRF3 luciferase reporter, at 10 µM, stronger effect = higher value
[8] = inhibitors of poly I:C-induced TLR3 signaling, primary screen, cell-based, poly I:C stimulus, luciferase, 10K MLSCN set (AID 602277;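 active means inhibition of the reporter signal at or above 50%; inactive means inhibition below 50%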); conditions: HEK293-TLR3 RL24 IRF3 luciferase reporter, at 10 µM, stronger effect = higher value

SMILES	cell count [1]	inhibition [1]	inhibition of aggregation [2]	nuclei count [2]	inhibition [3]	nuclei count [3]	fluorescence slope [4]	NADPH fluorescence slope [5]	slope [6]	inhibition [7]	inhibition [8]
Cc1c(C(=O)N2CCN(c3ccccc3)CC2)sc2ncnc(N3CCN(c4ccccc4)CC3)c12	613	6.2% (inactive)	9.7% (inactive)	107%	-70.4% (inactive)	127%	-0.445 (inactive)	-1.1e-05 (inactive)	0.00705 (inactive)	7.72% (inactive)	4.87% (inactive)
Nc1c(S(=O)(=O)c2cccs2)c2nc3ccccc3nc2n1CC1CCCO1 (stereo not drawn)	667	-7.3% (inactive)	-6% (inactive)	117%	-71.1% (inactive)	141%	-0.0861 (active)	2.8e-06 (inactive)	0.00409 (inactive)	10.7% (inactive)	35.1% (inactive)
O=C(c1cc(C2CC2)on1)N1CCN(C(c2ccccc2)c2ccccc2)CC1	731	-3.5% (inactive)	25% (inactive)	82%	-61% (inactive)	89.3%	-0.573 (inactive)	-7.4e-06 (inactive)	0.00569 (inactive)	7.04% (inactive)	35.9% (inactive)
Cc1nc2ccc(S(=O)(=O)NCC(=O)N3CCCCC3)cc2s1	277	-3% (inactive)	11.4% (inactive)	79.6%	27.3% (inactive)	94.4%	-0.488 (inactive)	-4.1e-05 (inactive)	0.00708 (inactive)	-10.6% (inactive)	-1.82% (inactive)
COc1ccccc1CN1C(=S)SC(C)(C)C1NO (stereo not drawn)	487	10.4% (inactive)	-2.9% (inactive)	88.5%	30.1% (inactive)	105%	-0.499 (inactive)	-3.5e-05 (inactive)	0.00451 (inactive)	15.8% (inactive)	21.5% (inactive)
O=C(Nc1cccnc1)c1cccc(NC(=O)c2ccco2)c1	350	1.5% (inactive)	-3.4% (inactive)	104%	13.4% (inactive)	115%	-0.446 (inactive)	6.3e-05 (inactive)	0.00622 (inactive)	16.9% (inactive)	22.4% (inactive)
Cc1ccc(NC(=O)c2ccco2)c(NC(=O)c2cccs2)c1	684	4.8% (inactive)	9.4% (inactive)	103%	-119% (inactive)	111%	-0.375 (inactive)	2e-06 (inactive)	0.00493 (inactive)	14.6% (inactive)	16.5% (inactive)
O=C(Oc1cccc2cccnc12)c1cccc(-n2cnnn2)c1	461	2.7% (inactive)	-8.5% (inactive)	105%	-16.1% (inactive)	93.4%	-0.494 (inactive)	-3.7e-05 (inactive)	0.00392 (inactive)	15% (inactive)	24.5% (inactive)
CCN1CCCC1CN=Cc1c(O)n(-c2ccccc2)c(=O)c2ccccc12 (stereo not drawn)	609	-0.3% (inactive)	-8.1% (inactive)	109%	-12.1% (inactive)	97.6%	-0.598 (inactive)	-2e-05 (inactive)	0.00513 (inactive)	-6.81% (inactive)	16.9% (inactive)
N#Cc1ccc(COC(=O)Cn2nnc(-c3ccccc3)n2)cc1	503	-15.2% (inactive)	-8.3% (inactive)	98.8%	-124% (inactive)	121%	-0.614 (inactive)	-1.6e-05 (inactive)	0.00648 (inactive)	9.56% (inactive)	19.4% (inactive)
CCOc1cc(C(=O)NCc2ccncc2)cc(OCC)c1OCC	596	1.6% (inactive)	3.9% (inactive)	100%	-121% (inactive)	114%	-0.407 (inactive)	-4.6e-05 (inactive)	0.00658 (inactive)	7.46% (inactive)	18.3% (inactive)
Cn1nnnc1SCc1cn2cccnc2n1	227	0.3% (inactive)	9.5% (inactive)	97.2%	-25.9% (inactive)	117%	-0.106 (inactive)	2.9e-05 (inactive)	0.00615 (inactive)	9.85% (inactive)	9.08% (inactive)
CCOC(=O)c1[nH]c(=O)c2ccccc2c1O	367	-3.9% (inactive)	2.9% (inactive)	96.9%	-0.2% (inactive)	116%	-0.512 (inactive)	-1.7e-05 (inactive)	0.00472 (inactive)	-11.9% (inactive)	-8.42% (inactive)
CCOC(=O)c1ccccc1NC(=O)c1ccc(NS(C)(=O)=O)cc1	485	-2.2% (inactive)	10.4% (inactive)	90.2%	26.8% (inactive)	86%	-0.473 (inactive)	-6e-06 (inactive)	0.00606 (inactive)	6.8% (inactive)	11.4% (inactive)
CC(C)C1N=C2c3ccccc3N=C(SCc3cc(=O)n4ccccc4n3)N2C1=O (stereo not drawn)	646	-10.9% (inactive)	4.4% (inactive)	58.8%	-35.3% (inactive)	90%	-0.451 (inactive)	2.2e-05 (inactive)	0.00398 (inactive)	6.75% (inactive)	-22.1% (inactive)
O=C(CN1CCCN(S(=O)(=O)c2ccc(F)cc2)CC1)Nc1ccccc1Br	220	-1.3% (inactive)	2% (inactive)	108%	-17.3% (inactive)	118%	-0.504 (inactive)	2.2e-05 (inactive)	0.00558 (inactive)	3.65% (inactive)	9.12% (inactive)
COc1ccc(OCCCC(=O)Nc2nncs2)cc1	296	22.6% (inactive)	12.8% (inactive)	95.6%	-32.3% (inactive)	102%	-0.294 (inactive)	-3.4e-05 (inactive)	0.00603 (inactive)	-0.71% (inactive)	5.99% (inactive)
COc1ccc(Cl)cc1S(=O)(=O)n1cnc2ccccc21	725	-4.8% (inactive)	-5.8% (inactive)	92.3%	-42.3% (inactive)	104%	-0.403 (inactive)	9.7e-06 (inactive)	0.00504 (inactive)	19.3% (inactive)	31.3% (inactive)
CCc1nn2c(N3CCOCC3)cc(C)nc2c1-c1ccc(F)cc1	716	-9.7% (inactive)	-24.7% (inactive)	101%	-46.2% (inactive)	114%	-0.465 (inactive)	-0.000126 (inactive)	0.0049 (inactive)	10.6% (inactive)	18.4% (inactive)
CCN(CC)c1ccc(-c2c(C#N)c(N)nc(OC)c2C#N)cc1	426	-3.8% (inactive)	-21% (inactive)	112%	-13.4% (inactive)	113%	-0.0839 (inactive)	5.4e-06 (inactive)	0.00577 (inactive)	-0.552% (inactive)	18.3% (inactive)
Cn1c(-c2cc(Br)ccc2O)n[nH]c1=S	440	5.5% (inactive)	-2.6% (inactive)	109%	-76.5% (inactive)	118%	-0.51 (inactive)	4.9e-05 (inactive)	0.00989 (inactive)	-4.65% (inactive)	-14.4% (inactive)
CCOc1cc(S(=O)(=O)N2CCC(Cc3ccccc3)CC2)c(OCC)cc1-n1cnnn1	517	1.9% (inactive)	-5.6% (inactive)	103%	-119% (inactive)	178%	-0.613 (inactive)	9.5e-06 (inactive)	0.0103 (inactive)	-0.144% (inactive)	10.4% (inactive)
N#Cc1cnc(SCCc2ccccc2)nc1N	630	-13.1% (inactive)	-5.2% (inactive)	93.9%	-14.8% (inactive)	108%	-0.291 (inactive)	-5.5e-05 (inactive)	0.00492 (inactive)	-34% (inactive)	-61.8% (inactive)
CC1CC(NC(=O)c2cnc3n(c2=O)CCS3)CC(C)(C)C1 (stereo not drawn)	626	-2.3% (inactive)	-23.1% (inactive)	113%	-37.1% (inactive)	112%	-0.56 (inactive)	-4.4e-05 (inactive)	0.00953 (inactive)	16.9% (inactive)	38.3% (inactive)
Cc1cc2cc(CCNC(=O)CC(C)C)c(=O)[nH]c2cc1C	633	-5.8% (inactive)	15.1% (inactive)	83.5%	-40% (inactive)	107%	-0.595 (inactive)	-2.7e-05 (inactive)	0.00623 (inactive)	-11.5% (inactive)	-9.56% (inactive)
Cc1cccc(-c2nnn(CC/C(N)=N/O)n2)c1	321	-4.8% (inactive)	-1.8% (inactive)	84.2%	25.6% (inactive)	90.5%	-0.496 (inactive)	-2.1e-05 (inactive)	0.00549 (inactive)	2.73% (inactive)	-10.7% (inactive)
COC(=O)c1ccc(NC(=O)Cn2nnc3ccccc32)cc1	445	-10.2% (inactive)	8.3% (inactive)	134%	-8.2% (inactive)	134%	-0.377 (inactive)	-5.8e-05 (inactive)	0.0057 (inactive)	-21.8% (inactive)	-69.7% (inactive)
Cc1ccc(S(=O)(=O)NC(=O)c2cc(C)n(CCCn3ccnc3)c2C)cc1	218	-2.9% (inactive)	9.2% (inactive)	92.3%	-86.6% (inactive)	108%	-0.596 (inactive)	-2.4e-05 (inactive)	0.00417 (inactive)	11.6% (inactive)	13.5% (inactive)
